PubChem BioAssay AID652105 (National Center for Advancing Translational Sciences (NCATS), 2013)
The whole screen tested about 330,000 compounds, of which about 4,100 (1.2%) were called active. Roughly 2% stayed inconclusive and do not appear here. This excerpt belongs to a sample that is enriched for actives. A number with no mark means an inactive call. The calls were made as follows: active = max response of -50% or lower; inconclusive = between -30% and -50%; inactive = -30% or higher.

molecular target: Phosphatidylinositol 5-phosphate 4-kinase type-2 alpha (Homo sapiens) (UniProt P48426); assay: qHTS for Inhibitors of phosphatidylinositol 5-phosphate 4-kinase (PI5P4K); details: PI5P4Kalpha enzyme, ADP-Glo luminescence, 60 min; stronger effect = lower value; also: value at the top dose of about 77 µM
Method in brief: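 qHTS, 1536-well: enzyme/substrate mix, compound by pin tool, 5 microM ATP final; RT 60 min; ADP-Glo reagents 1 (45 min) then 2 (30 min); luminescence.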
% is scaled to controls: 0 for no effect and ±100 for the full control effect.

Chain of Phosphatidylinositol 5-phosphate 4-kinase type-2 alpha (Homo sapiens) (P48426 whole entry, looked up): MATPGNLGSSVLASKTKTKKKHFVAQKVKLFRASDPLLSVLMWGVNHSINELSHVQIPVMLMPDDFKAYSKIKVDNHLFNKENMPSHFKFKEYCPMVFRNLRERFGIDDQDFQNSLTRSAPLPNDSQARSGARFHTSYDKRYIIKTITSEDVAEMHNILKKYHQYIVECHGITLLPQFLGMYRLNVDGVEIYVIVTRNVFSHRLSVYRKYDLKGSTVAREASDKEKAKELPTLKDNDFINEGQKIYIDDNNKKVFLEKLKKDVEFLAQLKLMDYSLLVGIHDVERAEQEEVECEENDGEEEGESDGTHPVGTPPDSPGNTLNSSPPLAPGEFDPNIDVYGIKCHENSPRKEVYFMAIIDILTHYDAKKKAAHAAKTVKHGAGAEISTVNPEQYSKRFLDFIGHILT

| Compound | max response |
| --- | --- |
| O=[N+]([O-])c1cccc(/C([O-])=C(/C(=S)Nc2ccccc2F)[n+]2ccccc2)c1 | -1.12% |
| C#CCOCCOCCOCCNc1nc(N2CCN(C(=O)CCCCCCCCCCNC(=O)[C@H]([C@@H](C)CC)n3cc(CCCCN=C(N)N)nn3)CC2)nc(N2CCN(C(=O)CCCCCCCCCCNC(=O)[C@H](CO)n3cc(CCCSC)nn3)CC2)n1 | -95.3% (active) |
| Cc1ccc(/C([O-])=C(/C(=S)NCc2ccco2)[n+]2ccccc2)cc1[N+](=O)[O-] | -51.3% (active) |
| Cc1ccc(/C=N/NC(=S)Nc2cccc(S(=O)(=O)N(C)C)c2)o1 | -3.83% |
| CCCCNC(=O)OC1CC2CC1[C@H]1CCCCN1C2=O (some centres undefined) | 2.78% |
| O=C(Nc1ccc(Cl)c(C(F)(F)F)c1)C1Cc2c(-c3ccccc3Oc3ccccc3)ccnc2O1 (centres undefined) | 6.93% |
| COC(=O)c1c(C)c(C)nc(N)c1C#N | 1.33% |
| Cc1ccc(CSCC(=O)N(C)CC(=O)Nc2cccc(F)c2)cc1 | 4.92% |
| CC(=O)Nc1cccc(-c2cc(NC(C)=O)c3ncc(-c4ccccc4)n3c2)c1 | -5.78% |
| CC(C)Cn1cc(-c2cncc3nccn23)cn1 | 1.47% |
| O=C(N/N=C/c1cc(Br)c(O)c([N+](=O)[O-])c1)C(O)(c1ccccc1)c1ccccc1 | -58.4% (active) |
| Cc1cccc(N2CCN(c3ccc(NC(=O)/C=C\C(=O)O)cc3)CC2)c1 | -9.89% |
| Cc1[nH]c2ccccc2c1C(=O)c1cc([C@H](NC(=O)OC(C)(C)C)C(C)C)sc1N | 2.87% |
| Fc1ccc(COc2ccc(-c3nnco3)cc2)cc1 | -2.69% |
| CC(C)C[C@@H](COCc1ccc(Cl)cc1)N1CCN(C(=O)c2ccc(Cl)cc2Cl)CCC1=O | 15.2% |
| CC(C)C1C(=O)N(Cc2cn(CCC3OCCO3)nn2)CCS(=O)(=O)N1Cc1ccc(-c2ccccc2C(F)(F)F)cc1 (centres undefined) | 22.5% |
| COC(=O)c1c(C)[nH]c(C)c1-c1ccc([N+](=O)[O-])cc1 | 8.82% |
| O=C(C[C@H]1C[C@@H]2c3cc(NC(=O)C4CCC4)ccc3O[C@@H]2[C@H](CO)O1)NC1CCCCC1 | -3.63% |
| CCc1c(C)[nH]c(=S)c(C#N)c1C | -67.1% (active) |
| CCc1nc2c(OCCc3cccc(OC)c3)cccn2c1N(C)C(=O)c1ccc(C)cc1 | 2.18% |
| Cc1ccc(S(=O)(=O)N2[C@@H](Cc3ccccc3)CO[C@H]2CC(=O)OCc2ccccc2)cc1 | 4.77% |

| Compound | max response |
| --- | --- |
| Cn1c(Nc2ccc(F)cc2)nc2cc(-c3ccsc3)sc2c1=O | -0.288% |
| C=CC(=O)Nc1ccc(Nc2ccnc(Nc3ccc(N4CCN(C)CC4)cc3)n2)cc1 | -68.9% (active) |
| CC1(Oc2ccccc2-c2ccno2)CCN(Cc2ccc(-c3ccccc3)o2)C1 (centres undefined) | -1.74% |
| COc1ccc(N(C(=O)c2cccnc2)S(=O)(=O)c2ccc(OC)c(OC)c2)cc1 | 0.0951% |
| Cc1cc(=O)n2[nH]c(-c3cccc(Cl)c3)cc2n1 | -3.84% |
| COc1cc(/C=N/NC(=O)c2ccc(N3CCCC3=O)cc2)ccc1O | 0.256% |
| CC(=O)N1Cc2cc(C(=O)NCc3cccc(F)c3)nc(-c3cccc(C4=CCCCC4)c3)c2[C@H]1CCO | 12.2% |
| CN1CCN(c2ccc(NC(=O)c3cc(Cl)c4c(c3)OCCO4)cc2)CC1 | 3.06% |
| CN1CCN(C(=O)c2ccc(-c3cc4nc(NCc5cccnc5)n(C)c(=O)c4s3)cc2)CC1 | 2.18% |
| O=C(CSc1nc2ccccc2s1)Nc1ccc(C(=O)O)cc1 | -69.8% (active) |
| Fc1ccccc1/C=N/n1c(-c2cccnc2)n[nH]c1=S | 5.87% |
| COc1cccc(-c2ccc3c(c2)N(Cc2ccccc2OC)C(=O)C(C)S3)c1 (centres undefined) | 20.2% |
| CCCNC(=O)C1(C)CCCN(Cc2cccc(C(F)(F)F)c2)C1 (centres undefined) | -5.32% |
| COc1ccc(CC(N)c2csc(NC(=O)Nc3ccc(C(C)C)cc3)n2)cc1 (centres undefined) | -8.9% |
| CCC(=O)NC(=Nc1nc2ccccc2s1)NC(=O)CC | 10.4% |
| Cc1ccc(N=C2NC(=O)/C(=C/C=C/c3ccco3)S2)cc1C | -76.1% (active) |
| Cc1ccc(S(=O)(=O)N2CCC(=O)N([C@H](COCc3ccccc3)C(C)C)CC2)cc1 | -1.43% |
| COc1ccc(CNC(=O)C2CCN(C(=O)c3ccccc3)CC2)cc1 | 6.89% |
| NC(Cc1ccc(F)cc1)c1csc(Nc2nncc3ccccc23)n1 (centres undefined) | -1.97% |
| CSc1ncnc2c1ncn2CCCNCC(C)c1ccccc1 (centres undefined) | -2.55% |
| O=S(=O)(c1ccc(NC(=S)NN=C(C2CC2)C2CC2)cc1)N1CCOCC1 | -67.5% (active) |

| Compound | max response |
| --- | --- |
| COc1ccc(C(C)(O)c2nc(-c3cc(F)cc(F)c3)cs2)cc1 (centres undefined) | 30.3% |
| NC1=CC(=O)C(=O)c2cccnc21 | -50.3% (active) |
| COCCNC(=O)Nc1ccc2nc(-c3ccco3)c(-c3ccco3)nc2c1 | -88.9% (active) |
| COc1cc(/C=N/NC(=O)c2cc(C)n(-c3ccc(F)cc3)c2C)cc(OC)c1O | -10.7% |
| CC(C)Oc1cc(F)ccc1-c1cc(C(=O)Nc2cccc(Cl)c2)[nH]n1 | 0.377% |
| COc1ccc(C2CC(c3ccc([N+](=O)[O-])cc3)=NN2C(C)=O)cc1 (centres undefined) | 0.372% |
| Cc1cccnc1C(NC(=O)C1CCN(Cc2ccc(Cl)c(Cl)c2)CC1)c1ccc(Cl)cc1 (centres undefined) | 13.1% |
| COc1ccc(NC(=O)c2cc(-c3cc(OC)c(OC)c(OC)c3)nc3ccccc23)c(OC)c1 | 2.36% |
| CC1=C(C(=O)OC(C)(C)C)C(c2ccc(Br)cc2)NC(=O)N1CCCC(=O)O (centres undefined) | -68.2% (active) |
| Cc1ccc(NC2(C#N)C(=O)Nc3ccccc32)cc1 (centres undefined) | -2.41% |
| O=C(Cc1cccs1)N(CC1CCCO1)C1(C(=O)NC2CCCCC2)CCCCC1 (centres undefined) | -55.8% (active) |
| O=C(CNC(=O)C1COc2ccccc2O1)N/N=C/c1cc(Br)c(O)c(Br)c1 (centres undefined) | -78.5% (active) |
| CN(C)C(=O)c1cccc(-c2cnc3c(NC=O)cc(-c4ccc(F)cc4)cn23)c1 | -50.2% (active) |
| O=C(COC(=O)c1cccs1)NCc1cccs1 | -2.68% |
| Cc1ccc2nc(-c3ccco3)c(Cc3cccc(Cl)c3)n2c1 | -20% |
| CC1(C)Cc2c(C#N)c(SCc3nc4ccccc4[nH]3)nc(N3CCOCC3)c2CO1 | 2.17% |
| N#Cc1c2c(c(-c3ccccc3)[nH]c1=O)CCCC2 | -4.1% |
| Cc1cc(C)n2c(NCc3ccccc3)c(CC(C)C)nc2n1 | -0.19% |
| CCOC(=O)[C@]12CCCC=C1N(CCC1=CCCCC1)C(=O)[C@H](CC(=O)NCCCOC)C2 | -1.91% |
| CC1(C(=O)NCc2ccc3c(c2)OCO3)CCN1C(=O)Cc1cccc2ccccc12 (centres undefined) | 1.27% |
| CC(=O)c1cccc(-c2cnc3c(NC=O)cc(-c4ccc(N(C)C)cc4)cn23)c1 | -17.5% |

| Compound | max response |
| --- | --- |
| CC(C)c1ccc(CC(=O)N2CCC2(C)C(=O)NS(=O)(=O)c2ccc(C(C)(C)C)cc2)cc1 (centres undefined) | 3.85% |
| COc1ccc(C(=O)Nc2ccccc2C(=O)N/N=C/c2ccc(O)c(OC)c2)cc1 | -50.7% (active) |
| CCN1CCN(CCNC(=O)c2ccc3c(c2)NC(=O)/C(=C\c2cccc(Cl)c2)S3)CC1 | -64.1% (active) |
| C/C(=N\NC(=O)c1ccc2ccccc2c1)c1cccnc1 | -3.12% |
| O=C1Nc2cc(C(=O)N3CCC(N4CCCCC4)CC3)ccc2S/C1=C\c1ccccc1 | -1.98% |
| CC1Cc2[nH][nH]c(=O)c2C(C2CCCC2)O1 (centres undefined) | 0.644% |
| CCOC(=O)[C@]12CCCC=C1N(CCC1=CCCCC1)C(=O)[C@H](CC(=O)N1CCN(C(=O)c3ccco3)CC1)C2 | -6.59% |
| CCc1nnc(NS(=O)(=O)c2ccc(NC(=S)NC(=O)/C=C/c3cccs3)cc2)s1 | -51.8% (active) |
| COc1ccc(NC(=O)CCC(=O)Nc2nnc(C3CCCCC3)s2)cc1 | 0.477% |
| CC(=O)N1C[C@@H](CO)[C@@H](N(C)C(=O)c2ccco2)C[C@H]1c1ccccc1 | -3.57% |
| CC(=O)c1cc(-c2ccccc2)[nH]c1N1CCCC1 | -3.68% |
| COC(=O)[C@]12CCCCC=C1N(CCC1=CCCCC1)C(=O)[C@H](CC(=O)N1CCSCC1)C2 | 6.76% |
| CCOC(=O)c1sc(=S)n2c1[nH]c(=O)c1ccc(C(=O)OC)cc12 | -52.6% (active) |
| Cc1ccc([C@H]2C[C@H](O)[C@@H](n3cc(COC(=O)c4ccccc4)nn3)CN2CC2CCCCC2)cc1 | 19.2% |
| CC(=O)Nc1cc(-c2ccccc2N(C)C)cn2c(-c3ccc(F)c(Cl)c3)cnc12 | -1.56% |
| C=CCN1C=C2C(=O)C(C)(OC(=O)CCc3ccccc3)C(=O)C=C2C=C1c1ccc(C#N)cc1 (centres undefined) | -25.6% |
| Cc1nc(C(F)(F)F)ccc1C(=O)N1CCC1(C)C(=O)NS(=O)(=O)c1ccccc1Cl (centres undefined) | -2.74% |
| C=CCSc1nc2c(c(=O)[nH]c(=O)n2C)n1Cc1ccccc1 | 7.13% |
| O=C1NC[C@H](CCCCN2C[C@H](Cc3ccc(O)cc3)N(CC3CCCCC3)C(=O)C2=O)N(CCc2ccccc2)C1=O | -0.0714% |
| CC1(C)Cc2ccccc2-c2[nH]c(=S)[nH]c(=O)c21 | -19.7% |
| CCC(c1nnnn1Cc1ccco1)N(CCc1ccccc1)Cc1cc2cccc(C)c2[nH]c1=O (centres undefined) | -1.38% |
